Compound activity from PubChem BioAssay.
GRIN3A LBD mod: modulates the human NR3A ligand-binding domain. Tm shift relative to glycine control, % at 25 µM. hit rate 2.5% among 340,000. NR3A LBD differential scanning fluorimetry, Tm shift; 0% = protein alone, 100% = glycine-bound protein;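 active = melting temperature shift of at least 10% of the positive control shift, at one fixed dose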
SKKanGAS inh: inhibitors of SKKanGAS S. pyogenes growth in kanamycin (SK-promoter or general growth effect) | BacTiter-Glo, 6 h | inhibition, % at 7.5 µM | hit rate 1.3% among 300,000;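 active = mean replicate score, as percent of positive control median, at least 50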;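 also: strain carries kanamycin resistance gene driven by streptokinase promoter and grows in 40 µg/ml kanamycin; loss of luminescence reflects streptokinase promoter inhibition or plain growth inhibition; 0% = median of DMSO wells and 100% = positive control at its reference dose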
Beta apoptosis: beta cell apoptosis inhibition; INS-1E cytokine-induced death, ATP luminescence, 48 h; percent of positive-control rescue, neutral wells zero; protection from apoptosis, % (concentration not given with the values); hit rate 0.8% among 300,000; AID 435005;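 active = Every replicate reaches about 75%, or at least half do and their mean reaches it too, limit read from the data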;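 also: 0% = cytokine-treated negative control wells and 100% = positive control rescue; higher means more ATP so stronger rescue from cytokine killing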
MPTP inh: blocks calcium-induced mitochondrial swelling. isolated mouse mitochondria, Ca2+ swelling absorbance, 30 min. inhibition, % at 10 µM. hit rate 1.4% among 360,000;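 active = inhibition of 50% or more, scaled per plate between neutral and stimulator controls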;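 also: 0% = DMSO wells given calcium and 100% = 1 mM EGTA wells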
CSC inhib: blocks cancer stem cells. inhibition, % at 7.5 µM. hit rate 1.1% among 300,000. cancer stem cell-like cells viability, luminescence; in the data active = inhibition above about 75%; tested in HMLE shEcad cells
Mdm2 MdmX PPI: disrupts the human Mdm2-MdmX interaction | AID 485346 | hit rate 3% among 330,000 | SaOS-2 split-luciferase Mdm2/MdmX complementation, luminescence | O15151+Q00987 | inhibition, % at 8 µM;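 active = inhibition of at least 50% at 8 µM in the primary screen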
Mdm2-MdmX conf: confirmation of human Mdm2/MdmX interaction inhibitors | inhibition, % at 8 µM | hit rate 55% among 10,000 | Mdm2-MdmX binding, luminescent assay | AID 489028 | shares compounds with Mdm2 MdmX PPI; in the data active = inhibition above about 40%
Full FLuc ctr: inhibits full-length luciferase, flagging false Mdm2/MdmX hits; SaOS-2 full-length luciferase counterscreen, luminescence; inhibition, % at 8 µM; hit rate 77% among 6,200; shares compounds with Mdm2 MdmX PPI; AID 504607;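 active = mean inhibition at 8 µM reaching about 37%, which flags the compound as non-specific, limit read from the data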;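 also: p53-null SaOS-2 cells with luciferase driven by a doxycycline-inducible promoter; compound on cells about two nights before reading with doxycycline added after day one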
Rh123 counter: membrane potential counter-screen of mitochondrial pore inhibitors; isolated mitochondria, Rhodamine 123 fluorescence; hit rate 78% among 5,000; shares compounds with MPTP inh; inhibition, % at 10 µM; in the data active = inhibition above about 22%;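 also: 0% = DMSO vehicle and 100% = positive control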
MPTP abs DR: dose response confirmation of mitochondrial permeability transition pore inhibitors | shares compounds with MPTP inh | isolated mitochondria swelling, absorbance | IC50, µM | hit rate 58% among 780; in the data active = IC50 below about 20 µM
MPTP counter DR: active in counter-screen for permeability transition pore inhibitors. shares compounds with MPTP inh. IC50, µM. AID 651564. hit rate 49% among 780. isolated mitochondria counterscreen, fluorescence read-out; in the data active = IC50 below about 80 µM
* = called active by the depositor; i = inactive; ? = inconclusive; nt = no result given. Compounds with a hit are over-represented: about 6.9% of the library has one in this group of screens.

SMILES	GRIN3A LBD mod	SKKanGAS inh	Beta apoptosis	MPTP inh	CSC inhib	Mdm2 MdmX PPI	Mdm2-MdmX conf	Full FLuc ctr	Rh123 counter	others
N=C1S/C(=C\c2cccc3ccccc23)C(=O)N1c1ccc(F)cc1	11*	56*	10	94*	97*	56*	49*	62*	20*
Cc1sc(NC(=O)c2ccco2)c(C(c2ccc(F)cc2)N2CCN(C)CC2)c1C (centres undefined)	-1	3	-5	82*	-1	54*	36	74*	-23
COc1ccc(-c2csc(/C(C#N)=C\c3ccc(O)c([N+](=O)[O-])c3)n2)cc1OC	-4	95*	20	99*	45	53*	47*	62*	50*
Cc1c(CCOC(=O)c2ccc(Cl)cc2Cl)sc[n+]1CC(=O)c1ccc(Br)cc1	-5	nt	26	-1	19	-13	nt	nt	nt
CCn1cc(C(=O)NC2CCCc3c2cnn3-c2cccc(C)c2C)cn1 (centres undefined)	nt	0	nt	87*	-2	84*	92*	37*	104*
COc1ccc(Cc2nnc(SCC(=O)Nc3ccccc3C#N)o2)cc1	-1	-3	-2	-1	8	-20	nt	nt	nt
C=CCSc1nc2ccccc2n1C(=O)/C=C/c1ccc(OC)c(OC)c1	-29	-3	68	0	5	nt	nt	nt	nt
O=C(N/N=C/c1c(O)ccc2ccccc12)c1cccc(C(F)(F)F)c1	21*	120*	nt	99*	nt	74*	81*	21	42*
CCCc1nnc(NC(=O)C23CC4CC(CC(C4)C2)C3)s1	1	2	3	-1	23	20	nt	nt	nt
Cn1c(=O)c2c(nc(NCCNC(=O)c3ccco3)n2Cc2ccc(Cl)cc2Cl)n(C)c1=O	1	-2	5	0	-6	-4	nt	nt	nt
COc1cc(/C=N/NS(=O)(=O)c2ccc(C)cc2)ccc1OCc1cccc(C(=O)O)c1	0	11	-4	0	nt	49	nt	nt	nt
CC[C@@H]1C=C(C(=O)O)[C@H](c2ccc(OC)c(OC)c2)N1S(=O)(=O)c1ccc(C)cc1	-1	nt	-5	0	nt	-17	nt	nt	nt
Cc1ccc(NC2CC(C)NC(=S)N2)cc1 (centres undefined)	0	-11	-7	2	2	9	nt	nt	nt
Cc1cc(/C=N/n2c(COc3ccccc3)nc3ccccc3c2=O)c(O)c([N+](=O)[O-])c1	16*	18	55	79*	?	59*	47*	40*	33*
C=CC[n+]1c(/C=C2\C=Cc3cc(C)ccc3N2CC)ccc2ccccc21	-1	29	109*	112*	49	85*	70*	28	78*
CCCn1c(O)c(N=NC(=O)c2cccnc2)c2cc(Br)ccc21	-2	18	17	2	27	46	nt	nt	nt
CSCCC(NC(=O)c1ccco1)C(=O)Nc1ccc(C)cn1 (centres undefined)	2	-11	-2	-2	23	-18	nt	nt	nt
Cc1cc(C)c2sc(N(CCCN(C)C)C(=O)c3ccc(S(=O)(=O)N(C)C4CCCCC4)cc3)nc2c1	5	16	nt	77*	-3	97*	48*	79*	-12
O=C(Nc1ccc(Cl)c(Cl)c1)c1ccccc1	2	nt	3	16	11	-167	nt	nt	nt
CCSCCc1nnc(NC(=O)Nc2cccc(C(F)(F)F)c2)s1	3	12	119*	80*	27	95*	95*	50*	73*
COC(=O)C1=C[C@@H](C(=O)OC)[C@@H]2C3=C(C(=O)[C@]2(C)NC(=O)c2ccccc2)[C@H](C)n2c(=O)n(-c4ccccc4)c(=O)n2[C@@H]3C1	-1	-1	-1	2	2	12	nt	nt	nt
CCCCc1ccc(C2C3=C(CC(C)(C)CC3=O)NC3=C2C(=O)c2ccccc23)cc1 (centres undefined)	4	40	-2	71*	26	55*	23	nt	53*
COc1cccc(NC(=O)c2cc(-c3ccncc3)nc3c(C)cc(C)cc23)c1	-2	5	6	1	39	22	nt	nt	nt
